In PubChem BioAssay (EPA / NIEHS) one finds AC50 and outcome data, which are given here for 6 compounds.

Values joined by “and” are separate entries in the source; they are usually repeats but may differ in a detail not shown here. Identical values can stand only once. Results filed as inconclusive are left out. Active and inactive are the calls of the source. How the source made its calls, unless noted: active means hit-call score of the fitted dose curve at least 0.9, where 1 is the maximum; inconclusive means response in the unintended direction; inactive means score below 0.9.

Experiment [1] has as its target Cytochrome P450 2C18 (Homo sapiens) (UniProt P33260). The experiment in a line: NVS_ADME_hCYP2C18: NovaScreen (NVS) CYP450-related Enzyme Activity (ADME) Assay for human CYP2C18 (AID 2283103; active means hit-call score of the fitted dose curve at least 0.9, where 1 is the maximum; inactive means score below 0.9). Put shortly: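 Enzyme activity measured by fluorescence 0.5 h after compound addition, using recombinant CYP2C18 and a specific substrate. Actives from duplicate 10 uM screening were retested in concentration series (top 20 uM); acetonitrile served as negative baseline.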

Another experiment deals with rat CYP2B1, gene 24300. The experiment is described as follows: NVS_ADME_rCYP2B1: NovaScreen (NVS) CYP450-related Enzyme Activity (ADME) Assay for rat CYP2B1 (AID 2283117). The method, boiled down:
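Cell-free fluorescence enzyme assay, recombinant rat CYP2B1, 0.75 h after dosing. Single-concentration duplicates at 10 uM preceded concentration series (max 20 uM) for actives; acetonitrile as negative-control baseline.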

Experiment [2] concerns the target rat CYP2D1, Cyp2d1 (gene 266684) (UniProt P10633). The experiment in a line: NVS_ADME_rCYP2D1: NovaScreen (NVS) CYP450-related Enzyme Activity (ADME) Assay for rat CYP2D1 (AID 2283122). Put shortly:
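Rat CYP2D1 enzyme activity measured by fluorescence intensity in a cell-free format, 0.75 h post-dosing, acetonitrile as negative control. Screening at 10 uM in duplicate, with actives followed in concentration series up to 20 uM.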

For experiment [3], the target named is Androgen receptor (Homo sapiens) (UniProt P10275). The experiment is described as follows: ATG_AR_TRANS: Attagene TRANS-FACTORIAL HepG2 Assay for human Androgen Receptor (AR) (AID 2282973). The following applies: HepG2 Attagene TRANS-FACTORIAL AR reporter transcription. Put shortly:
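Steps: transfect HepG2 with multiple GAL4-UAS reporter transcription units (TRANS format, exogenous NR-Gal4 protein); dose 24 h; isolate RNA, reverse-transcribe, PCR-amplify, FAM-label, HpaI-digest; resolve by capillary electrophoresis. Positive direction vs DMSO.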

A short description of experiment [4]: Tanguay_ZF_120hpf_MUSC: Oregon State University Tanguay Lab 120 Hour Post-fertilization zebrafish Assay for Muscle Malformation (AID 2284401; active means hit-call score of the fitted dose curve at least 0.9, where 1 is the maximum; inactive means score below 0.9). Put shortly:
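Scored as a binary brightfield endpoint at 120 hpf, fitted versus DMSO. Single dechorionated wild-type (Tropical 5D) zebrafish embryos per well, statically exposed at 28C from 6 hpf onward with final DMSO 0.64%.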

Experiment [5] concerns the target human CYP4F12, CYP4F12 (gene 66002) (UniProt Q9HCS2). The experiment is described as follows: NVS_ADME_hCYP4F12: NovaScreen (NVS) CYP450-related Enzyme Activity (ADME) Assay for human CYP4F12 (AID 2283111). The method, boiled down: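 Recombinant enzyme with a fluorescent substrate, signal read at 0.5 h post-dose; activity loss analysed relative to acetonitrile. Compounds first run in duplicate at 10 uM, with follow-up concentration-response testing of actives.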

Experiment [6] has as its target human Acetylcholinesterase (AChE), ACHE (gene 43) (UniProt P22303). The experiment in a line: NVS_ENZ_hAChE: NovaScreen (NVS) Enzymatic Assay for human Acetylcholinesterase (AChE) (AID 2283129). Put shortly:
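Actives from a duplicate single-point screen (25 uM) were followed up in concentration series. Enzyme activity read by absorbance (colorimetric) 0.33 hour after dosing, cell-free, normalized to DMSO, with loss of signal scored.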

Another experiment concerns the target Caspase-1 (Homo sapiens) (UniProt P29466). The experiment is described as follows: NVS_ENZ_hCASP1: NovaScreen (NVS) Enzymatic Assay for human Caspase 1 (CASP1) (AID 2283132). Put shortly: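 Compounds were first tested in duplicate at 25 uM, with follow-up concentration series up to 50 uM. The bacterially expressed enzyme was read by fluorescence at 1 h post-dosing. Signal loss versus DMSO baseline indicates reduced enzyme activity.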

The target of experiment [7] is human Caspase 2 (CASP2), CASP2 (gene 835) (UniProt P42575). The experiment in a line: NVS_ENZ_hCASP2: NovaScreen (NVS) Enzymatic Assay for human Caspase 2 (CASP2) (AID 2283135). Put shortly: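 Single-point duplicate testing at 25 uM preceded concentration series topping at 50 uM. Activity of the recombinant E. coli-derived protease was followed by fluorescent substrate cleavage 1 h post-dosing, relative to DMSO.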

Experiment [8] addresses human Aurora Kinase A - serine/threonine-protein Kinase 6 (AurA), AURKA (gene 6790) (UniProt O14965). The experiment in a line: NVS_ENZ_hAurA: NovaScreen (NVS) Enzymatic Assay for human Aurora Kinase A - serine/threonine-protein Kinase 6 (AurA) (AID 2283142). Put shortly: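 Recombinant human AurA activity read by fluorescence after mobility-shift separation of product from substrate; 1 hour incubation. Chemicals first run in duplicate at 25 uM, then concentration series to 50 uM if over threshold; fitted relative to DMSO.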

Experiment [9] has as its target human Epidermal Growth Factor Receptor (EGFR), EGFR (gene 1956) (UniProt P00533). The experiment is described as follows: NVS_ENZ_hEGFR: NovaScreen (NVS) Enzymatic Assay for human Epidermal Growth Factor Receptor (EGFR) (AID 2283151). Put shortly: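 Cell-free kinase assay, fluorescence plus electrophoretic mobility shift separating substrate and product, read 1 hour after dosing; loss of signal vs DMSO. Duplicate screen at 25 uM, then concentration-response to 50 uM.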

For experiment [10], the target named is human Fibroblast Growth Factor Receptor 1 (FGFR1), FGFR1 (gene 2260) (UniProt P11362). The experiment is described as follows: NVS_ENZ_hFGFR1: NovaScreen (NVS) Enzymatic Assay for human Fibroblast Growth Factor Receptor 1 (FGFR1) (AID 2283159).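 Further: hits lower the signal so potencies describe inhibitors of the kinase.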 The method, boiled down:
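Cell-free recombinant kinase with fluorescent substrate, product separated by electrophoretic mobility shift; read 1 hour after dosing, loss of signal relative to DMSO. Initial screen in duplicate at 25 uM, actives followed in concentration series.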

The target in experiment [11] is human Phosphatase and Tensin Homolog (PTEN), PTEN (gene 5728) (UniProt P60484). The experiment in a line: NVS_ENZ_hPTEN: NovaScreen (NVS) Enzymatic Assay for human Phosphatase and Tensin Homolog (PTEN) (AID 2283203). Put shortly:
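Loss of fluorescent product signal after mobility-shift separation reports PTEN activity, recombinant human enzyme, 1 h after compound addition. Single 25 uM duplicate screen, then concentration-response on actives; DMSO baseline.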

Experiment [12] addresses human Protein Tyrosine Phosphatase Non-receptor Type 2 (PTPN2), PTPN2 (gene 5771) (UniProt P17706). The experiment is described as follows: NVS_ENZ_hPTPN2: NovaScreen (NVS) Enzymatic Assay for human Protein Tyrosine Phosphatase Non-receptor Type 2 (PTPN2) (AID 2283207). The method, boiled down:
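Activity measured as fluorescence after mobility-shift separation of substrate and product, 1 h after compound. Duplicate single-point 25 uM primary testing, concentration series for actives; inhibition scored as signal loss relative to DMSO baseline.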

Experiment [13] has as its target human Raf-1 Proto-Oncogene, serine/threonine Kinase (RAF1), RAF1 (gene 5894) (UniProt P04049). The experiment in a line: NVS_ENZ_hRAF1: NovaScreen (NVS) Enzymatic Assay for human Raf-1 Proto-Oncogene, serine/threonine Kinase (RAF1) (AID 2283216). The method, boiled down:
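Single-point screening at 25 uM (duplicate), followed by singleton concentration-response to 50 uM maximum for chemicals exceeding threshold. Enzyme activity from fluorescent substrate-product mobility-shift separation after 1 h, relative to DMSO.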

For experiment [14], the target named is human Tyrosine Protein Kinase Receptor Tie-2 (Tie2), TEK (gene 7010) (UniProt Q02763). The experiment in a line: NVS_ENZ_hTie2: NovaScreen (NVS) Enzymatic Assay for human Tyrosine Protein Kinase Receptor Tie-2 (Tie2) (AID 2283225). The method, boiled down: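 Substrate and product were separated by mobility shift and detected by fluorescence after a 1-hour reaction with recombinant Tie2. Chemicals passing a 25 uM single-point screen were titrated to a maximum of 50 uM. Results were normalized to DMSO baseline.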

The target of experiment [15] is rat Adenylate Cyclase, Forskolin Stimulated, Adcy5 (gene 64532) (UniProt Q04400). The experiment in a line: NVS_ENZ_rACFSKBinding: NovaScreen (NVS) Enzymatic Assay for rat Adenylate Cyclase, Forskolin Stimulated (AID 2283232). The method, boiled down:
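Chemicals were first tested at 25 uM in duplicate, then hits run as concentration series with top concentration 50 uM. Enzyme source was rat forebrain membranes; radiometric filter read-out after 1 h, referenced to DMSO.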

The target of experiment [16] is rat Acetylcholinesterase (AChE), Ache (gene 83817) (UniProt P37136). The experiment is described as follows: NVS_ENZ_rAChE: NovaScreen (NVS) Enzymatic Assay for rat Acetylcholinesterase (AChE) (AID 2283233). Put shortly:
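Compounds first screened at 25 uM in duplicate, then those passing threshold tested in concentration series up to 50 uM, against AChE from rat brain membranes. Enzyme activity read by absorbance at 0.33 h; inhibition scored versus DMSO.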

For experiment [17], the target named is rat Corticotropin Releasing Factor Receptor (CRF), Crhr1 (gene 58959) (UniProt P35353). The experiment in a line: NVS_GPCR_rCRF: NovaScreen (NVS) G Protein-Coupled Receptor Assay for rat Corticotropin Releasing Factor Receptor (CRF) (AID 2283300). The method, boiled down: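 Single-concentration (25 uM, duplicate) radioligand binding on rat cortical membrane preparations, counted by scintillation after 2 h. Activity scored as signal loss relative to DMSO negative control.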

For experiment [18], the target named is human Neonicotinoid receptor (NNR), CHRNA2 (gene 1135) (UniProt Q15822). The experiment is described as follows: NVS_LGIC_hNNR_NBungSens: NovaScreen (NVS) Ligand-Gated Ion Channel Assay for human Neonicotinoid receptor (NNR) (AID 2283313). The method, boiled down: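 Compounds first screened in duplicate at 25 uM, then actives re-tested in single-replicate dose series up to 50 uM. Binding measured as displacement of specific radioligand from neuroblastoma membrane receptors after 2 h, scintillation read on filters.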

Chain of Androgen receptor (Homo sapiens) (P10275 whole entry, looked up, the tested form may be a part): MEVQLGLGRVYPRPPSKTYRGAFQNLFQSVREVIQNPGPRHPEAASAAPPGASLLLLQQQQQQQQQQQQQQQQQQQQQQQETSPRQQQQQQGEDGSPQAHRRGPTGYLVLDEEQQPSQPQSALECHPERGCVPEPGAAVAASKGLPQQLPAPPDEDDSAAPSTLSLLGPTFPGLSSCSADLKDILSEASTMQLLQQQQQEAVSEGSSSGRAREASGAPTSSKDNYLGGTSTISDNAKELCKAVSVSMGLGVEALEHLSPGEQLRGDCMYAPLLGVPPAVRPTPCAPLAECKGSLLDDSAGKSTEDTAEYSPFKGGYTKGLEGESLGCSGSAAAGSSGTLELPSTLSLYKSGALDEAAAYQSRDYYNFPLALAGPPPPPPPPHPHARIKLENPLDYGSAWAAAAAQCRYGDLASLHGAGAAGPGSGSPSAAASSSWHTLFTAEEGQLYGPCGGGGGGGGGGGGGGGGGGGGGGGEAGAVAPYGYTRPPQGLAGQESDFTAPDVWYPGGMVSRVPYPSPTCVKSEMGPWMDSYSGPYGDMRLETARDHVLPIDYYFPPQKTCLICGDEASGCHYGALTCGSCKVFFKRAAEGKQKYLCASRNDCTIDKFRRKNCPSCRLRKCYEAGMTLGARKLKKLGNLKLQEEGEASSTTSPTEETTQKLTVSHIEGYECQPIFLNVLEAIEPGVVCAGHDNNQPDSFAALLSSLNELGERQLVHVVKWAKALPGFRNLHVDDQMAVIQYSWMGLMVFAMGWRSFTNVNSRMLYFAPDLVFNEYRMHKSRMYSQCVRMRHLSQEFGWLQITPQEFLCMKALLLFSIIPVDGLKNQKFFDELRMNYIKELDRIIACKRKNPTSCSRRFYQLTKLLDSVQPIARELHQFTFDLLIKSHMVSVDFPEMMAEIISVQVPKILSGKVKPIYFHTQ
Chain of human Tyrosine Protein Kinase Receptor Tie-2 (Tie2), TEK (gene 7010) (Q02763 whole entry, looked up): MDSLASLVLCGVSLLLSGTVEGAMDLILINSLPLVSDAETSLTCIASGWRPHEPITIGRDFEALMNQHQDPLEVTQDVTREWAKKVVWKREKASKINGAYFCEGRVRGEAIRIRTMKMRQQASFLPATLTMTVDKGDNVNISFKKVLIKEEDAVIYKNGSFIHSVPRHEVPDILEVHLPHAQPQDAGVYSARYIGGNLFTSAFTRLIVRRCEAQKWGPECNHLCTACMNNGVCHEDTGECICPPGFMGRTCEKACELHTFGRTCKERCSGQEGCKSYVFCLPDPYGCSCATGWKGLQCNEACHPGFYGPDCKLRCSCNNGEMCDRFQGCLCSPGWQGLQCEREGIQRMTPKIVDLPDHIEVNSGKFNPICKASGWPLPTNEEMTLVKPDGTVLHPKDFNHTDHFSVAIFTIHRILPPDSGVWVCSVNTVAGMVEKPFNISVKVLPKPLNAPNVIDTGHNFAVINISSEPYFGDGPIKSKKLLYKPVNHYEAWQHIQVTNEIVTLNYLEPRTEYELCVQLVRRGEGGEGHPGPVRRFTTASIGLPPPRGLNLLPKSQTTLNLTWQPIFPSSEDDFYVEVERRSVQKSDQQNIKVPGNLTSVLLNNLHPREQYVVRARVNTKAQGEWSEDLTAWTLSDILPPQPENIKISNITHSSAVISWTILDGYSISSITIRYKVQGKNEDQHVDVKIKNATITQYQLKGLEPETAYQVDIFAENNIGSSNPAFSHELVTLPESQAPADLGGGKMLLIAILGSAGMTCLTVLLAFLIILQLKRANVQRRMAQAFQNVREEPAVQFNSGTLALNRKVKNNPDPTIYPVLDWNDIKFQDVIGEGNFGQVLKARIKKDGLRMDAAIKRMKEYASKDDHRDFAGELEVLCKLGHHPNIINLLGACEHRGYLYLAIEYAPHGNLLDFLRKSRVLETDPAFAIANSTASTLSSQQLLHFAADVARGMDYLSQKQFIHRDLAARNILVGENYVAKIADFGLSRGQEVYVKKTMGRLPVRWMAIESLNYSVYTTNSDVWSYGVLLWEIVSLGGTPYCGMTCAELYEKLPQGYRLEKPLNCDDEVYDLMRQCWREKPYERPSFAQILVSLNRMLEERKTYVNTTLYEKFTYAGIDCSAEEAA
Chain of Caspase-1 (Homo sapiens) (P29466 whole entry, looked up): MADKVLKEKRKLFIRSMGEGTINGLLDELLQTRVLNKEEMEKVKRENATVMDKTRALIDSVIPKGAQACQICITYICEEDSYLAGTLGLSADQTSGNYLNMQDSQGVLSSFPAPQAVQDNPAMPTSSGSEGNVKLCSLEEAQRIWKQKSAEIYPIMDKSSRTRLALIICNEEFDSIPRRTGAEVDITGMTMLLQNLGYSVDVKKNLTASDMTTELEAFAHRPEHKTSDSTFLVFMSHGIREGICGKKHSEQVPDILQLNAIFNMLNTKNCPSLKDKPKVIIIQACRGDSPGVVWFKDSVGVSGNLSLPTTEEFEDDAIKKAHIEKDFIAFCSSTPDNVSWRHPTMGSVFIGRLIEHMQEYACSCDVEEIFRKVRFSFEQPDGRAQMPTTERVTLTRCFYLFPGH
Chain of human Fibroblast Growth Factor Receptor 1 (FGFR1), FGFR1 (gene 2260) (P11362 whole entry, looked up): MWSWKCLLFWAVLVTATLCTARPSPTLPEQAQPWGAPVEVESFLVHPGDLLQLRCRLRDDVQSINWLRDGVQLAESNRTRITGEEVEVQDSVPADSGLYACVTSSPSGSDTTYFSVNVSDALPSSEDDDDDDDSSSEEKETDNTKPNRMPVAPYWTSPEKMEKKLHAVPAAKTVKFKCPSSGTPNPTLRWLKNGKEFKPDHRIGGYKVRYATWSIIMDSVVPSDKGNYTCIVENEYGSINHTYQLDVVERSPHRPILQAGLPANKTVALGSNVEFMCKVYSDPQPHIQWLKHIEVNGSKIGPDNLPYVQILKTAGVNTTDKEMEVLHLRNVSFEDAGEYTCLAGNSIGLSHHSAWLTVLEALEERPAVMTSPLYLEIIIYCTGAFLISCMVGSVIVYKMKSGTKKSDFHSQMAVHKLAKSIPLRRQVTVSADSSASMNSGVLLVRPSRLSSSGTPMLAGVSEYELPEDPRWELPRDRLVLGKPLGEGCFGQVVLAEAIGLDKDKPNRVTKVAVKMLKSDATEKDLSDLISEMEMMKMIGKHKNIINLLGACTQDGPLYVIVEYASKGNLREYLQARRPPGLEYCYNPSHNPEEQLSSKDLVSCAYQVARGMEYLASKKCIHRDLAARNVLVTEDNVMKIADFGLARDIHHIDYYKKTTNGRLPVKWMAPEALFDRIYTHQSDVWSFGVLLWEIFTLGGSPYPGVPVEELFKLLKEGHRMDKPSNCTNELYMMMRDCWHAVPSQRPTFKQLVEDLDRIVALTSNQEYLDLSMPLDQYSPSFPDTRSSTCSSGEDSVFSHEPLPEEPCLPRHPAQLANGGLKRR
Chain of human Phosphatase and Tensin Homolog (PTEN), PTEN (gene 5728) (P60484 whole entry, looked up): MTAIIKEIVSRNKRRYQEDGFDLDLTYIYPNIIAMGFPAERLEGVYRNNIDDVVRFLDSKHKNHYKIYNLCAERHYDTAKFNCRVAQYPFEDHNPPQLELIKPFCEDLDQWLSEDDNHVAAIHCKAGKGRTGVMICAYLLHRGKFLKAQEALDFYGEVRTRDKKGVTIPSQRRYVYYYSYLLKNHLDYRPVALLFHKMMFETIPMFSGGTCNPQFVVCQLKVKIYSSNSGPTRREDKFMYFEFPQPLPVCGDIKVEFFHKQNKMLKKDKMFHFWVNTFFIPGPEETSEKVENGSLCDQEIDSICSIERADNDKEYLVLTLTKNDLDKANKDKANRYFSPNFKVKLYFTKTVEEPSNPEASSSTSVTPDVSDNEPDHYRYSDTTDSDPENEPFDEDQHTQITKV
Chain of human Epidermal Growth Factor Receptor (EGFR), EGFR (gene 1956) (P00533 whole entry, looked up): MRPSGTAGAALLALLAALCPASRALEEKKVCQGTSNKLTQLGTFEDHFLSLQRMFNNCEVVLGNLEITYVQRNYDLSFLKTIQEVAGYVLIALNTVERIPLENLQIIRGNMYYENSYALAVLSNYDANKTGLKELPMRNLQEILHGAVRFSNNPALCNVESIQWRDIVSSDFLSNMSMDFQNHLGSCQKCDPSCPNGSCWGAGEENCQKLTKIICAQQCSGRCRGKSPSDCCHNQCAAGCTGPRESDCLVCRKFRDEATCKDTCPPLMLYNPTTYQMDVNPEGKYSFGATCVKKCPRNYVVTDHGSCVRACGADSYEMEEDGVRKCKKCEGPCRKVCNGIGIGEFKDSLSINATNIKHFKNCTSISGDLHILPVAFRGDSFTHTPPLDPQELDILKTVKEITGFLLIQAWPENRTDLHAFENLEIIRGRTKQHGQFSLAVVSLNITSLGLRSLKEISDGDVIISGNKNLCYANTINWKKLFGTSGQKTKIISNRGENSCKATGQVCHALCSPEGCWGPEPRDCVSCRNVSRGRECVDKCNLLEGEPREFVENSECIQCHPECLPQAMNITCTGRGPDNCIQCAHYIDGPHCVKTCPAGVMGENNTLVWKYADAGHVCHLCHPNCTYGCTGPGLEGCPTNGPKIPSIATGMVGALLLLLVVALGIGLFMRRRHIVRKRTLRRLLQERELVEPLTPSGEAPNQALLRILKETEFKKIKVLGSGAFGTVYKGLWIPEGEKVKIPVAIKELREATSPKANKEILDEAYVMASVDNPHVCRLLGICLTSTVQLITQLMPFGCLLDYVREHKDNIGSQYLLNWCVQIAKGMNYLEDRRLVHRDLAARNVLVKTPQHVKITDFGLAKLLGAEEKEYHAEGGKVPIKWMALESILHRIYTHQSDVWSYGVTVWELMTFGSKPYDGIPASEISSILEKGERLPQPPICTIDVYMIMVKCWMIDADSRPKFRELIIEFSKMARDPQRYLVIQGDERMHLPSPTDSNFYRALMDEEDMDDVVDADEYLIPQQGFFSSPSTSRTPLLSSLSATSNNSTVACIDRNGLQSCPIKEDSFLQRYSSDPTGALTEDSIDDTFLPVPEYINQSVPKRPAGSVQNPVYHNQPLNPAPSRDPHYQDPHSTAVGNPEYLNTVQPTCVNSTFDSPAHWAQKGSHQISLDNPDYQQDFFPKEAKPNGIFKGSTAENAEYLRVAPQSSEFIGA

As for `C#CCOC(=O)[C@@H](C)Oc1ccc(Oc2ncc(Cl)cc2F)cc1`, the AC50 was 2130 nM (active) in experiment [1]; 1360 nM (active) with rat CYP2B1, gene 24300; 3730 nM (active) in experiment [2].

For `C=C(C)C(=O)OCC(F)(F)C(F)(F)C(F)(F)F`, the compound was classed as inactive in experiment [3] and in experiment [4].

As for `O=C(O)C(F)(F)OC(F)(F)C(F)(F)OC(F)(F)C(F)(F)OC(F)(F)C(F)(F)C(F)(F)C(F)(F)F`, the compound was classed as inactive in [3] and in [4].

Consider `O=C(CC(=O)C(F)(F)C(F)(F)C(F)(F)F)c1cccs1`, for which the call in [3] and in experiment [4] was inactive.

On to `O=C(O)CCC(F)(F)C(F)(F)C(F)(F)C(F)(F)C(F)(F)C(F)(F)C(F)(F)F`, for which the result in experiment [3] and in experiment [4] was inactive.

On to `S=C(S)NCCNC(=S)S.[Mn+2].[S-]C([S-])=NCCN=C([S-])[S-].[Zn+2]`, for which the result (in [1]; in experiment [5]; in experiment [6]; in the experiment with Caspase-1 (Homo sapiens); in experiment [7]; in experiment [13]) was inactive. For the same compound, the result in experiment [15], in [16] and in experiment [18] was inactive. For the same compound, the concentration at half-maximal activity (AC50) in experiment [8] was 3.99 µM (active) and 2.8 µM (active); in experiment [9], 9.13 µM (active) and 9.55 µM (active) and 21.4 µM (active); in experiment [10], 9.75 µM (active) and 926 nM (active) and 5.66 µM (active); in experiment [11] it was 3.14 µM (active) and 80.5 nM (active) and 274 nM (active); in experiment [12] it was 898 nM (active) and 519 nM (active); in experiment [14], 9.01 µM (active) and 2.11 µM (active) and 12.8 µM (active). Moreover, in experiment [17], the concentration at half-maximal activity (AC50) was 25000 nM (active).

What is called AC50 is the concentration at which the activity in the assay is half-maximal.
